Assay outcomes as filed in PubChem.
HP1b binding inh – inhibitors of HP1-beta chromodomain binding to methylated histone tails; Potency, µM (highest dose often 114 µM), actives largely listed as inhibitors; 390,000 tested, 0.56% active; AID 540317; AlphaScreen HP1-beta / biotin-H3K9me3 peptide binding; also: nearly all actives have a fitted effect of over 70% in size
Target sequence (P83916 whole entry, looked up): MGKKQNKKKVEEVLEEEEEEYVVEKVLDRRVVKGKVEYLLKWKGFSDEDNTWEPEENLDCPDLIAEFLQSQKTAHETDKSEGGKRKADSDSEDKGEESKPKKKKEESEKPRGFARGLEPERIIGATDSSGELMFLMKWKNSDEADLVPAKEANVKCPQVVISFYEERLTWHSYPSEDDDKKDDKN
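Compound inhibition of the preformed complex between 50 nM HP1-beta and 50 nM biotinylated H3K9me3 peptide was read by AlphaScreen. Buffer was PBS pH 7.4 with 0.01% Tween-20. Incubations ran 30 min at room temperature, with 10 ug/mL donor/acceptor beads.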
JMJD2A Tudor inh – JMJD2A Tudor domain (human) inhibition. O75164. AlphaScreen JMJD2A-Tudor / H3K4me3 peptide binding. Potency, µM (top dose mostly 114 µM), actives largely listed as inhibitors. 390,000 tested, 4.4% active; also: nearly all actives have a fitted effect of over 50% in size
BAZ2B inh – BAZ2B (human) inhibition; Potency, µM (doses to about 114 µM), actives largely listed as inhibitors; 360,000 tested, 4.4% active; Q9UIF8; AID 504333; AlphaScreen BAZ2B-H3K14Ac peptide displacement; also: nearly all actives have a fitted effect of over 60% in size
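BAZ2B 50 nM plus b-H3(5-23)K14Ac 50 nM, PBS pH 7.4/0.01% Tween-20, 30 min RT; compound added (max 110 uM), 30 min RT; streptavidin donor/Ni-chelate acceptor beads 10 ug/mL final, 20 min dark; AlphaScreen read.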
G9a inh – inhibitors of human histone lysine methyltransferase G9a; 350,000 tested, 8.8% active; G9a H3K9 monomethylation, AlphaScreen, 2 h; Potency, µM (series often up to 102 µM), usual class: inhibitors; also: nearly all actives have a fitted effect of over 75% in size
Target sequence (Q96KQ7 913-1193 limits assumed): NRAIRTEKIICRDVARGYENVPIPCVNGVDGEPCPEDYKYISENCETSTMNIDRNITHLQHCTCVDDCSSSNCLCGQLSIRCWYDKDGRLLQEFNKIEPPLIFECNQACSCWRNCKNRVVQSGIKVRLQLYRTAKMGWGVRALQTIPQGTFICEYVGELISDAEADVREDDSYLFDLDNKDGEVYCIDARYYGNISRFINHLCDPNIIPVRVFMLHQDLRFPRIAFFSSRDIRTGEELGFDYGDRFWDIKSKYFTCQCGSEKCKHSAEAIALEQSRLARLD
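G9a (20 nM) was preincubated 15 min with compound, then reacted 2 h at room temperature with 500 nM biotin-H3K9 peptide and 20 µM SAM. Monomethyl-H3K9 detected by AlphaScreen using anti-H3K9me1 antibody.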
Sfp inh – blocks B. subtilis Sfp PPTase activity; AID 1490; Potency, µM, most hits filed as inhibitors; Biochemical Sfp PPTase activity, qHTS; 310,000 tested, 3.5% active;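 also: the enzyme is Sfp with the accession as filed and its product quenches rhodamine fluorescence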
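After 15 min at room temperature with compound, 15 nM Sfp received 5 uM rhodamine-CoA plus 12.5 uM BHQ-2-ybbR (50 mM Hepes pH 7.6, 10 mM MgCl2). Rate came from the fluorescence difference over 30 min, ex 525/em 598 nm.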
Of the large screens only hits and unclear results are named; the others gave an inactive call; ! = a repeat was not active. Most compounds without a hit are left out; they make up all but 12% or so of the library. Calls follow the shape of the dose curve; as a rule, active = well fitted curve in the direction sought with a large enough effect; inconclusive = small, poorly fitted or top-dose-only effect, or another doubt; inactive = no such curve, though single readings can be large; an effect the other way counts as inactive or inconclusive.

Cn1c(SCc2ccccc2)nnc1-c1cnccn1	none (no result: G9a inh)
Cc1ccc(CNC(=O)CCn2cc(-c3ccc(C)cc3)nc2-c2ccncc2)cc1	BAZ2B inh inconclusive, G9a inh 45µM
Cc1cccc(C)c1NC(=O)C(NS(=O)(=O)c1ccc2c(c1)CCC(=O)N2)c1ccccc1 (stereo not drawn)	none (no result: Sfp inh)
OCCN1CCN(CC(O)COc2ccc(Cl)cc2)CC1 (stereo not drawn)	BAZ2B inh inconclusive, G9a inh 50µM
Cc1cccc(OCCC(=O)NCC(=O)Nc2c(C)cccc2C)c1	none
CC[C@H](C)[C@@H]1NC(=O)c2cc([N+](=O)[O-])cc(I)c2NCC[C@@H](C(N)=O)NC(=O)[C@H](CCCN=C(N)N)NC1=O	BAZ2B inh inconclusive, G9a inh 14.1µM
O=C(O)/C=C/c1cn(-c2ccccc2)nc1-c1ccc(-c2ccc([N+](=O)[O-])cc2)o1	HP1b binding inh inconclusive, JMJD2A Tudor inh 45µM, BAZ2B inh 50µM, G9a inh 50µM, Sfp inh 25µM
CC(C)(C)[C@H](N)C(=O)N[C@H]1CCC2C3CC=C4C[C@@H](O)CC[C@]4(C)C3CC[C@@]21C (stereo partly drawn)	HP1b binding inh inconclusive (no result: BAZ2B inh, G9a inh, Sfp inh)
O=C(c1c(F)c(F)c(F)c(F)c1F)N1CCc2ccccc21	JMJD2A Tudor inh 56µM (no result: BAZ2B inh, G9a inh, Sfp inh)
COc1ccc(NC(C)C(=O)Nc2ccc(C(C)(C)C)cc2)cc1Cl (stereo not drawn)	JMJD2A Tudor inh inconclusive, BAZ2B inh 44.7µM, G9a inh inconclusive
COC(=O)CCCC1=CC2=C(c3ccccc3)C(=O)C(C)(OC(=O)C3CCCC3)C(=O)C2=CN1Cc1ccco1 (stereo not drawn)	JMJD2A Tudor inh inconclusive, BAZ2B inh 70.8µM, Sfp inh 56.2µM!
CCOc1ccccc1NC(=O)n1ncc2c(C)cccc21	none
CCC1=C2CC[C@H]3C(=O)N(CC(=O)OC)C(=O)[C@H]3[C@H]2[C@@]2(C)C(=O)N(CC3CC3)C(=O)N2C1=O	Sfp inh 50µM (no result: HP1b binding inh, JMJD2A Tudor inh, BAZ2B inh, G9a inh)
CCC1CCCCN1S(=O)(=O)c1ccc(C(=O)Nc2nnc(C3=COCCO3)o2)cc1 (stereo not drawn)	BAZ2B inh 79µM
O=[N+]([O-])c1ccc(S(=O)(=O)N(CCCN2CCOCC2)Cc2cccs2)cc1	JMJD2A Tudor inh 79µM, BAZ2B inh 50µM, G9a inh 35µM
CN(C)S(=O)(=O)c1ccc(Cl)c(NC(=O)CN2CCN(c3ccccn3)CC2)c1	none
CCNc1c(N)c(=O)oc2ccccc12	none
O=P(O)(O)CP(=O)(O)O	BAZ2B inh 50µM, G9a inh 7.1µM (no result: HP1b binding inh, JMJD2A Tudor inh)
N#CC1=C(N)SC(C(=O)c2ccccc2)C1c1cccs1 (stereo not drawn)	G9a inh inconclusive
Cc1ccc(S(=O)(=O)N/N=C/c2ccc3nccnc3c2)cc1	G9a inh 3.2µM
Cc1cccc(-c2ccc(-c3cc(=O)oc4cc(C)cc(C)c34)cc2)c1	none (no result: HP1b binding inh, JMJD2A Tudor inh, BAZ2B inh)
Cn1cc(CN2CCN(c3ncccn3)CC2)c(-c2cccc(Cl)c2)n1	none
Cc1ccc(NC(=S)N/N=C/c2ccc([N+](=O)[O-])s2)cc1	HP1b binding inh inconclusive, JMJD2A Tudor inh 40µM, BAZ2B inh 14µM, G9a inh 40µM
Cc1ccc(CNc2ncnc3c2nc2n3CCCC2)cc1	none (no result: Sfp inh)
CCOc1ccc(CNC(=O)c2ccc(NC(=O)N3CCSc4ncccc43)cc2)cc1	none (no result: Sfp inh)
O=S(=O)(NN1CCOCC1)c1ccc(Cl)s1	G9a inh 1.26µM
COc1cc(O)c(C(CCN2CCN(c3ccccc3)CC2)c2ccc3c(c2)OCO3)c(OC)c1 (stereo not drawn)	JMJD2A Tudor inh 18µM, BAZ2B inh 10µM, G9a inh inconclusive
CN(CCC(=O)c1ccccc1)CCC(=O)c1ccccc1	G9a inh 31.6µM
COC(=O)c1cc(OC)c(OC)cc1NC(=O)Cc1cccs1	BAZ2B inh inconclusive, Sfp inh inconclusive (no result: G9a inh)
O=C(CNCCc1ccccc1)N1CCc2ccccc2C1	HP1b binding inh inconclusive, JMJD2A Tudor inh 3.2µM, BAZ2B inh 50µM, G9a inh 22µM
Cc1ccc(N(CC(=O)NCCc2ccc(Cl)cc2)S(=O)(=O)c2c(C)noc2C)cc1	none
c1ccc(Oc2cccc(Oc3ccccc3)n2)cc1	none (no result: BAZ2B inh, G9a inh, Sfp inh)
Cn1c(=O)c2c(n(Cc3ccccc3)c1=O)NC(=O)C2CC(=O)O (stereo not drawn)	G9a inh 44.7µM
CCn1c(C)cc(/C=C2\NC(=O)N(CC(=O)Nc3cccc(C)c3)C2=O)c1C	BAZ2B inh inconclusive, G9a inh inconclusive
O=C(NNC(=O)c1ccc([N+](=O)[O-])cc1)c1ccncc1	none
CCC(C)(C)NC(=O)/C=C/c1ccccc1[N+](=O)[O-]	none (no result: BAZ2B inh)
[O-][n+]1onc2c1CCC(=N/O)/C2=N\Nc1ccccc1	BAZ2B inh 50µM, G9a inh 25µM, Sfp inh 32µM (no result: HP1b binding inh, JMJD2A Tudor inh)
CCN(CC(=O)NCc1cccs1)C(=O)c1ccc(Cl)c(Cl)c1	none (no result: BAZ2B inh, G9a inh, Sfp inh)
N#Cc1cc2c(nc1SCc1nc3ccccc3[nH]1)CCC2	G9a inh inconclusive, Sfp inh 56µM (no result: HP1b binding inh, JMJD2A Tudor inh)
O=C(O)CCC(=O)Nc1cccc(C(=O)c2ccccc2)c1	none
Cc1c(NC(=O)c2cc(-n3cnnc3)ccc2Cl)cccc1-c1nc2ccccc2o1	G9a inh 2.5µM
O=C(/C=C/c1ccco1)Nc1ccccc1C(=O)O	JMJD2A Tudor inh inconclusive, G9a inh 14µM, Sfp inh 18µM
CN=c1scc(-c2ccco2)n1/N=C/c1ccc(O)c(O)c1	HP1b binding inh inconclusive, BAZ2B inh 28µM, G9a inh 11µM, Sfp inh 50µM
CC(=O)c1ccc(NCC(=O)N2CCN(c3ccccc3)CC2)cc1	G9a inh 14µM
Cc1ccc(NC(=O)Cc2c(C(=O)O)n(C)c3ccccc23)cc1F	JMJD2A Tudor inh 45µM
CSc1ccc(S(=O)(=O)Nc2ccc(OCC(=O)N3CCOCC3)cc2)cc1	G9a inh 11.2µM
C=C(C)COc1ccc2c(C)c(CC(=O)N3C[C@H]4C[C@@H](C3)c3cccc(=O)n3C4)c(=O)oc2c1C	none (no result: G9a inh)
COc1ccc(C(CNCC(O)COc2c(C)ccc(C)c2C)N(C)C)cc1 (stereo not drawn)	JMJD2A Tudor inh 22µM, BAZ2B inh 56µM
CN1CCN(CCCNC(=O)c2ccc(/C=C3/Sc4ccccc4N(Cc4cccc(Cl)c4)C3=O)cc2)CC1	JMJD2A Tudor inh inconclusive, BAZ2B inh inconclusive, G9a inh 40µM, Sfp inh 50µM
O=C1c2ccccc2CCC1CNCCc1ccc(O)cc1 (stereo not drawn)	G9a inh 7.9µM, Sfp inh 56µM (no result: HP1b binding inh, JMJD2A Tudor inh, BAZ2B inh)
Cc1cc(-c2cc(-c3ccc(Cl)cc3)nc(N)c2C#N)co1	JMJD2A Tudor inh 40µM, BAZ2B inh inconclusive, G9a inh inconclusive, Sfp inh 10µM
CCCOc1ccc(C(=O)Nc2nc(C)c(Cc3ccc4c(c3)OCO4)s2)cc1	Sfp inh inconclusive
N#Cc1ccc(C(=O)OCC(=O)Nc2cccc(S(=O)(=O)NC3=NCCC3)c2)cc1	none (no result: BAZ2B inh, G9a inh, Sfp inh)
Cc1ccc(Nc2nc(-c3cccnc3)cs2)cc1C	none
COCCC(=O)Nc1ccc2c(c1)CN(C(=O)c1ccc(CSC)o1)CC2	G9a inh 50µM
Cc1cccc(-n2c(-c3ccc(Br)o3)n[nH]c2=S)c1	JMJD2A Tudor inh 79µM (no result: BAZ2B inh, G9a inh, Sfp inh)
